Data reported in PubChem BioAssay (Tox21).
A number with no mark means an inactive call. Inconclusive results are not listed. A call without a number means that no potency is given here. Activity calls are given as the source filed them. The call rests on the fitted dose curve.

target: Acetylcholinesterase (Homo sapiens) (UniProt P22303); assay: Acetylcholinesterase (AChE) small molecule antagonists: enzyme-based qHTS assay (AID 1347397); settings: Potency: AChE enzyme activity inhibition; outcome: AChE enzyme activity inhibition; series mostly up to 115 µM; further: nearly all actives have a fitted effect of over 55% in size
Sequence (P22303 whole entry, looked up): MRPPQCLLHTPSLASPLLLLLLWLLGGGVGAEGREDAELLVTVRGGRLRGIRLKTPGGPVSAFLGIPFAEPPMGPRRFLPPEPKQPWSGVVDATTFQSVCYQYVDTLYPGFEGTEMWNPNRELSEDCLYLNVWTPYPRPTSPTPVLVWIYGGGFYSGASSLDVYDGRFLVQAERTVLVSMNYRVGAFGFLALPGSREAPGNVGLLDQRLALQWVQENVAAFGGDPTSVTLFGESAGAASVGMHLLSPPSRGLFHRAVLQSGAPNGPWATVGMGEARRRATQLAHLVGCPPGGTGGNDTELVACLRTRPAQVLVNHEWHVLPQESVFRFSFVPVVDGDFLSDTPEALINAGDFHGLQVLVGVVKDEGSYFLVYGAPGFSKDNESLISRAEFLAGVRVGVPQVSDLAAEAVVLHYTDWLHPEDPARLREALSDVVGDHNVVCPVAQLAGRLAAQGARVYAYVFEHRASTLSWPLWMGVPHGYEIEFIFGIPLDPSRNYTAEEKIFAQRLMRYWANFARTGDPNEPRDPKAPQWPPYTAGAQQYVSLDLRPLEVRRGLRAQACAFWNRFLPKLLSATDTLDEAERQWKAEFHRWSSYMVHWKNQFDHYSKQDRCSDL
Method in brief: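 Colorimetric DTNB read-out of thiocholine released from acetylthiocholine by recombinant human AChE (50 mU/mL as dispensed). Compounds were preincubated 30 min at RT before substrate/DTNB addition, with a 10 min RT reaction.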

| Structure (SMILES) | Potency | activity change, negative = inhibition |
| --- | --- | --- |
| C[C@H]1COc2c(C3(N)CC3)c(F)cc3c(=O)c(C(=O)O)cn1c23 | inactive |  |
| CC(C)(Oc1ccc(C2CC2(Cl)Cl)cc1)C(=O)O (stereo not given) | inactive |  |
| Cc1ccc(Cl)c(N)c1Cl | inactive |  |
| C1CN(CCOCCN2CCOCC2)CCO1 | inactive |  |
| O=C1NC(c2ccccc2)(c2ccccc2)C(=O)N1COP(=O)(O)O | inactive |  |
| OC/C(Br)=C(\Br)CO | inactive |  |
| CC(C)CCOC(=O)c1ccccc1 | inactive |  |
| COc1cc(C)cc(O)c1 | inactive |  |
| CC/C=C\C/C=C\C/C=C\CCCCCCCC(=O)O | inactive |  |
| C=C1C2CCC(C2)C1(C)C (stereo not given) | inactive |  |
| c1ccc2c(c1)[nH]c1ccccc12 | inactive |  |
| CC(C)C[C@H](NC(=O)[C@H](CCc1ccccc1)NC(=O)CN1CCOCC1)C(=O)N[C@@H](Cc1ccccc1)C(=O)N[C@@H](CC(C)C)C(=O)[C@@]1(C)CO1 | inactive |  |
| COc1ccc(-n2nc(CCC(=O)N(C)O)cc2-c2ccc(Cl)cc2)cc1 | inactive |  |
| Clc1cccc(Cl)n1 | inactive |  |
| Cc1ccc(S(=O)(=O)N=C=O)cc1 | inactive |  |
| CCCSSCCC | inactive |  |
| CC[C@@H]([C@H](C)O)n1ncn(-c2ccc(N3CCN(c4ccc(OC[C@@H]5CO[C@@](Cn6cncn6)(c6ccc(F)cc6F)C5)cc4)CC3)cc2)c1=O | inactive |  |
| CC(=O)c1sc(C)nc1C | inactive |  |
| CCN(CCO)c1cccc(C)c1 | inactive |  |
| CCCC(=O)OC | inactive |  |

| Structure (SMILES) | Potency | activity change, negative = inhibition |
| --- | --- | --- |
| CCN(CC)C(=O)c1ccc(O)c(OC)c1 | inactive |  |
| CCC(C)(CCCC(C)C)OC(C)=O (stereo not given) | inactive |  |
| Nc1nc2ccc(OC(F)(F)F)cc2s1 | inactive |  |
| COc1ccc([C@@H]2Sc3ccccc3N(CCN(C)C)C(=O)[C@@H]2OC(C)=O)cc1 | inactive |  |
| CC(=O)NS(=O)(=O)c1ccc(N)cc1 | inactive |  |
| Oc1ccc(C2(c3ccc(O)c(C4CCCCC4)c3)CCCCC2)cc1C1CCCCC1 | inactive |  |
| NC(N)=NCCC[C@H](N)C(=O)O |  | -0.554% [at 10.5 µM] |
| CC1(C)C(=O)N(Cl)C(=O)N1Br | inactive |  |
| Nc1ccc(O)c(C(=O)O)c1 | inactive |  |
| CC(C)CNCC(C)C | inactive |  |
| C=CC(=O)OCC(O)COc1ccccc1 (stereo not given) | inactive |  |
| CCCCCOC(=O)COc1cc(N2C(=O)C3=C(CCCC3)C2=O)c(F)cc1Cl | inactive |  |
| CC(C)(Oc1ccc(Cl)cc1)C(=O)OCCCOC(=O)C(C)(C)Oc1ccc(Cl)cc1 | inactive |  |
| CC(=O)c1ccc(Cl)c(Cl)c1Cl | inactive |  |
| CC(C)CCCCCCOC(=O)C1CCCCC1C(=O)OCCCCCCC(C)C (stereo not given) | inactive |  |
| COCCOCCOCCO | inactive |  |
| O=C(O)CC(O)C(=O)O (stereo not given) | inactive |  |
| CC(=O)CCC=C(C)C | inactive |  |
| OCc1ccc(Cl)cc1Cl | inactive |  |
| CC(C)c1cccc(C(C)C)c1N1C(=O)c2ccc(O)cc2C1=O | inactive |  |

target: Acetylcholinesterase (Homo sapiens) (UniProt P22303); assay: Acetylcholinesterase (AChE) small molecule antagonists: fluorescence cell-based qHTS assay (AID 1347398); settings: SH-SY5Y cells; Potency: AChE activity; outcome: AChE activity; series mostly up to 115 µM; further: nearly all actives have a fitted effect of over 50% in size
Method in brief: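 SH-SY5Y, 2,000 cells/well, attached overnight; cmpd 30 min 37 C; acetylthiocholine/Thiolite Green cocktail 40 min RT; fluorescence Ex/Em 490/520 nm.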

| Structure (SMILES) | Potency | activity change, negative = inhibition |
| --- | --- | --- |
| C[C@H]1COc2c(C3(N)CC3)c(F)cc3c(=O)c(C(=O)O)cn1c23 | inactive |  |
| CC(C)(Oc1ccc(C2CC2(Cl)Cl)cc1)C(=O)O (stereo not given) | inactive |  |
| Cc1ccc(Cl)c(N)c1Cl | inactive |  |
| C1CN(CCOCCN2CCOCC2)CCO1 | inactive |  |
| O=C1NC(c2ccccc2)(c2ccccc2)C(=O)N1COP(=O)(O)O | inactive |  |
| OC/C(Br)=C(\Br)CO | inactive |  |
| CC(C)CCOC(=O)c1ccccc1 | inactive |  |
| COc1cc(C)cc(O)c1 | inactive |  |
| CC/C=C\C/C=C\C/C=C\CCCCCCCC(=O)O | inactive |  |
| C=C1C2CCC(C2)C1(C)C (stereo not given) | inactive |  |
| c1ccc2c(c1)[nH]c1ccccc12 | inactive |  |
| CC(C)C[C@H](NC(=O)[C@H](CCc1ccccc1)NC(=O)CN1CCOCC1)C(=O)N[C@@H](Cc1ccccc1)C(=O)N[C@@H](CC(C)C)C(=O)[C@@]1(C)CO1 | inactive |  |
| COc1ccc(-n2nc(CCC(=O)N(C)O)cc2-c2ccc(Cl)cc2)cc1 | inactive |  |
| Clc1cccc(Cl)n1 | inactive |  |
| Cc1ccc(S(=O)(=O)N=C=O)cc1 | inactive |  |
| CCCSSCCC | inactive |  |
| CC[C@@H]([C@H](C)O)n1ncn(-c2ccc(N3CCN(c4ccc(OC[C@@H]5CO[C@@](Cn6cncn6)(c6ccc(F)cc6F)C5)cc4)CC3)cc2)c1=O | inactive |  |
| CC(=O)c1sc(C)nc1C | inactive |  |
| CCN(CCO)c1cccc(C)c1 | inactive |  |
| CCCC(=O)OC | inactive |  |

| Structure (SMILES) | Potency | activity change, negative = inhibition |
| --- | --- | --- |
| CCN(CC)C(=O)c1ccc(O)c(OC)c1 | inactive |  |
| CCC(C)(CCCC(C)C)OC(C)=O (stereo not given) | inactive |  |
| Nc1nc2ccc(OC(F)(F)F)cc2s1 | inactive |  |
| COc1ccc([C@@H]2Sc3ccccc3N(CCN(C)C)C(=O)[C@@H]2OC(C)=O)cc1 | inactive |  |
| CC(=O)NS(=O)(=O)c1ccc(N)cc1 | inactive |  |
| Oc1ccc(C2(c3ccc(O)c(C4CCCCC4)c3)CCCCC2)cc1C1CCCCC1 | inactive |  |
| NC(N)=NCCC[C@H](N)C(=O)O |  | 6.4% [at 10.5 µM] |
| CC1(C)C(=O)N(Cl)C(=O)N1Br | inactive |  |
| Nc1ccc(O)c(C(=O)O)c1 | inactive |  |
| CC(C)CNCC(C)C | inactive |  |
| C=CC(=O)OCC(O)COc1ccccc1 (stereo not given) | inactive |  |
| CCCCCOC(=O)COc1cc(N2C(=O)C3=C(CCCC3)C2=O)c(F)cc1Cl | inactive |  |
| CC(C)(Oc1ccc(Cl)cc1)C(=O)OCCCOC(=O)C(C)(C)Oc1ccc(Cl)cc1 | inactive |  |
| CC(=O)c1ccc(Cl)c(Cl)c1Cl | inactive |  |
| CC(C)CCCCCCOC(=O)C1CCCCC1C(=O)OCCCCCCC(C)C (stereo not given) | inactive |  |
| COCCOCCOCCO | inactive |  |
| O=C(O)CC(O)C(=O)O (stereo not given) | inactive |  |
| CC(=O)CCC=C(C)C | inactive |  |
| OCc1ccc(Cl)cc1Cl | inactive |  |
| CC(C)c1cccc(C(C)C)c1N1C(=O)c2ccc(O)cc2C1=O | inactive |  |
